Shown are actives, neighbours in structure and some others; about 3% of the full set was active somewhere.
FadD28 FP inh = inhibitors of Mycobacterium tuberculosis FadD28 bisubstrate binding; FadD28 bisubstrate probe binding, fluorescence polarization; inhibition, % at 12.5 µM; 360,000 tested, 0.22% active; AID 588549; in the data active = inhibition above about 8.5%, passing the limit was not always enough
Rv3671c protease = inhibits the M. tuberculosis serine protease Rv3671c. P9WHR9. inhibition, % at 5.96 µM. 320,000 tested, 0.048% active. AID 2606; in the data active = inhibition above about 38%;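 also: extracellular domain of Rv3671c used as enzyme; 0% = enzyme with DMSO and 100% = no enzyme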
Target sequence (P9WHR9 whole entry, looked up, the tested form may be a part): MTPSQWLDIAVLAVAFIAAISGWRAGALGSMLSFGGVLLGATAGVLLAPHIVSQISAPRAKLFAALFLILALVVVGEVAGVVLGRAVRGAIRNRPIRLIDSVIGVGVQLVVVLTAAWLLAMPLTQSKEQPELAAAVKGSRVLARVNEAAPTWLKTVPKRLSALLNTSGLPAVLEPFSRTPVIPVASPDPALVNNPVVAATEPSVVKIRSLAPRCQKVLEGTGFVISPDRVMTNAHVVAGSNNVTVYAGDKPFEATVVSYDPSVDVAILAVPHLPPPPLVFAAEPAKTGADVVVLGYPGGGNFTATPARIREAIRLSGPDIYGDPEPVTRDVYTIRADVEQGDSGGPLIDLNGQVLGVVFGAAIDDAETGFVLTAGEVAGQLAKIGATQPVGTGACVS
Mtb BioA inh = BioA (M. tuberculosis) enzyme inhibition | purified M. tuberculosis BioA enzyme, plate reader | 360,000 tested, 0.096% active | inhibition, % at 9.99 µM; in the data active = inhibition above about 40%
Mtb FBA inh = inhibitors of M. tuberculosis fructose-bisphosphate aldolase | P9WQA3 | 360,000 tested, 2.3% active | purified M. tuberculosis FBA, fluorescence read-out | AID 588726 | inhibition, % at 1 µM;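 also: 0% = vehicle and 100% = reference inhibitor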
GDH-TPI counter-1 = GDH-TPI coupled enzyme inhibition counter-screen. 360,000 tested, 1.2% active. GDH-TPI coupled enzyme counterscreen, NADH absorbance. inhibition, % at 4.8 µM; in the data active = inhibition above about 30%;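 also: 0% = DMSO wells and 100% = wells lacking the enzyme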
Mtb FBA confirm = confirmation of M. tuberculosis fructose-bisphosphate aldolase inhibitors. purified M. tuberculosis FBA, fluorescence read-out. 5,600 tested, 78% active. inhibition, % at 1 µM. shares compounds with Mtb FBA inh;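 also: 0% = vehicle wells and 100% = reference inhibitor wells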
GDH-TPI counter-2 = inhibits GDH-TPI coupling enzymes, flagging Mtb FBA hits; shares compounds with Mtb FBA inh; GDH-TPI coupled enzyme counterscreen, fluorescence; 5,600 tested, 81% active; inhibition, % at 1 µM; in the data active = inhibition above about 10%
GDH-TPI DR = GDH-TPI dose response counter-screen for Mtb FBA; shares compounds with Mtb FBA inh; GDH-TPI coupled enzyme assay, fluorescence, artifact counterscreen; IC50, µM; 170 tested, 79% active; AID 652145; call rule not given here
* marks the source's active call; other numbers are inactive results; ? = inconclusive; · = no result shown; + = active, no number. Rule as the data show it, unless noted: active = inhibition above about 27%; inactive = the rest.

SMILES | FadD28 FP inh | Rv3671c protease | Mtb BioA inh | Mtb FBA inh | GDH-TPI counter-1 | Mtb FBA confirm | GDH-TPI counter-2 | others
COc1ccc(NC(=O)Nc2ccc3c(c2)C(=O)N([C@H](C)CO)C[C@H](C)[C@H](CN(C)C(=O)Nc2ccc(F)cc2)O3)cc1 | · | · | 0 | · | · | · | ·
CN(C)c1ccc(-c2ccnc3c2CC(C)(C(=O)NCc2cccs2)O3)cc1 (stereo unspecified) | -2 | · | 1 | 40* | 19 | 32* | 9 | GDH-TPI DR=1*
CN(C)C(=O)C[C@@H]1C[C@@H]2c3cc(NS(=O)(=O)c4ccccc4)ccc3O[C@@H]2[C@@H](CO)O1 | · | · | 3 | · | · | · | ·
Nc1nccc(/C=C/c2ccc(Cl)cc2)n1 | 0 | -2 | -2 | 30* | 19 | 84* | 49*
Cc1cc(=O)oc2cc(OC(C)C(=O)O)c(Cl)cc12 (stereo unspecified) | -6 | -15 | -1 | 32* | 9 | 3 | 4
Cc1cccc2c1-c1sc(C(=O)N3CCc4ccccc4C3)cc1CO2 | -2 | -39 | 2 | 41* | -1 | 59* | 41*
C[C@@H]1CCCCO[C@H](CN(C)C(=O)Cc2ccccc2)[C@H](C)CN([C@@H](C)CO)C(=O)c2cc(NC(=O)C3CCCCC3)ccc2O1 | · | · | -3 | · | · | · | ·
CC(C)Cn1c(/C=C/c2ccccc2)nc2ccccc21 | -13 | -8 | -1 | 78* | 39* | 92* | 67*
Cc1c(O)c(CN2CCCC2)cc2c1oc(=O)c1ccccc12 | -2 | -6 | 1 | 1 | 8 | · | ·
O=C(Nc1ccc(S(=O)(=O)N2CCOCC2)cc1)c1cc(S(=O)(=O)N2CCOCC2)ccc1Cl | -1 | -8 | -1 | 1 | 2 | · | ·
COc1cccc(C(=O)Nc2ccc3c(c2)OC[C@@H](C)N(CC2CC2)C[C@@H](C)[C@@H](OC)CN(C)C3=O)c1 | · | · | 2 | · | · | · | ·
O=C(N/N=C/c1ccc(N2CCOCC2)cc1)c1ccccc1NS(=O)(=O)c1cccs1 | 3 | 7 | · | 44* | 38* | + | +
CCOc1ccc(NC(=O)NNC(=O)c2ccc3ccccc3c2O)cc1 | -3 | 5 | 0 | 40* | 10 | 28* | 10 | GDH-TPI DR=5.7*
CCOC(=O)COc1ccc(-c2nnc(-c3ccccc3)o2)cc1 | -2 | -2 | -2 | 59* | 7 | 41* | 35*
COC(=O)C[C@H]1C[C@@H]2c3cc(NC(=O)C4CCOCC4)ccc3O[C@@H]2[C@@H](CO)O1 | · | · | -1 | · | · | · | ·
CN(C)CC#Cc1ccc([C@@H]2[C@@H](CO)N3CCCCN(C(=O)C4CCC4)C[C@H]23)cc1 | · | · | -1 | · | · | · | ·
O=C(NC[C@@H]1N[C@@H](CO)[C@H]1c1ccc(C2=CCCCC2)cc1)c1cccc(F)c1 | · | · | -4 | · | · | · | ·
COc1ccc(C2Nc3ccccc3C(=O)N2NC(C)=O)c(OC)c1 (stereo unspecified) | 0 | 4 | 0 | 41* | 11 | 72* | 50*
CCCCNC(=O)c1ccc2nc(-c3ccco3)c(-c3ccco3)nc2c1 | ? | 5 | 0 | 0 | -2 | · | ·
C[C@H]1CN([C@@H](C)CO)C(=O)c2cc(NS(=O)(=O)c3ccc(F)cc3)ccc2O[C@@H]1CN(C)Cc1ccccc1 | · | · | 0 | · | · | · | ·
CN1CCN(Cc2cn3cccnc3n2)CC1 | 1 | 4 | · | 4 | 3 | · | ·
CCc1c(C)nc2c(-c3ccccc3)c[nH]n2c1=O | 1 | 0 | 0 | 33* | 6 | 15 | 9 | GDH-TPI DR=8.1*
CNc1cccc(-c2ccc(N3CCN(C)CC3)nc2)n1 | -4 | · | -2 | 54* | 11 | 17 | 0 | GDH-TPI DR=3.5*
O=C(O)CCC(=O)N1c2ccccc2NC2=C(C(=O)CC(c3ccc(F)cc3)C2)C1c1ccc([N+](=O)[O-])o1 (stereo unspecified) | 1 | -6 | -1 | 0 | 28 | · | ·
COc1cc2c(cc1NC(=S)Nc1cccc(C)c1)oc1ccccc12 | -2 | -6 | · | 87* | 31* | 12 | -4 | GDH-TPI DR=>10
SMILES | FadD28 FP inh | Rv3671c protease | Mtb BioA inh | Mtb FBA inh | GDH-TPI counter-1 | Mtb FBA confirm | GDH-TPI counter-2 | others
CCCn1nc2cc(C(=O)NCc3ccccc3OC)ccc2c1OCC | -2 | -5 | 0 | 42* | 16 | -2 | -4
Cc1cc(=O)oc2cc(OCC(=O)OCC(=O)Nc3c(C)n(C)n(-c4ccccc4)c3=O)ccc12 | 0 | 4 | · | 3 | -1 | · | ·
COc1ccc2c(C)cc3n[nH]c(=S)n3c2c1 | -1 | -1 | · | 37* | 28 | 33* | 21*
CN1C(=O)/C(=C/c2ccccc2OCc2ccc(C(=O)O)cc2)NC1=S | -1 | -1 | · | 2 | 6 | · | ·
Cc1noc(C)c1NC(=O)N(C)C[C@@H]1Oc2ccc(NC(=O)C3CCCCC3)cc2C(=O)N([C@H](C)CO)C[C@@H]1C | · | · | 3 | · | · | · | ·
C[C@H]1CN([C@@H](C)CO)C(=O)c2cc(C3=CCCCC3)cnc2O[C@@H]1CN(C)Cc1ccccn1 | · | · | -1 | · | · | · | ·
CCOC(=O)COc1ccc2c(c1)C(=O)CC1(CCN(C(C)=O)CC1)O2 | 2 | -3 | 1 | 57* | 12 | + | +
Fc1ccc(-n2c(-c3cccs3)nc3nc4ccccc4nc32)cc1 | -3 | 4 | · | 81* | 4 | 0 | -4
COc1ccc(C2Nc3ccccc3NC3=C2C(=O)CC(C)(C)C3)c(OC)c1OC (stereo unspecified) | -3 | 7 | -2 | -4 | 8 | · | ·
Cc1ccccc1C=Nc1ccccc1C(N)=O | 2 | 1 | -1 | 50* | 8 | 71* | 57*
NS(=O)(=O)c1ccc(CCNC(=O)c2coc3ccccc3c2=O)cc1 | 1 | 4 | -2 | 28* | 0 | 155* | 99*
Cc1ccc(Cn2c(SCCN3CCCCC3)nc3c2c(=O)n(C)c(=O)n3C)cc1 | -1 | -1 | 4 | 63* | 6 | 14 | 11*
COc1cc(-c2nc(CCNC(=O)c3ccco3)cs2)cc(OC)c1OC | -4 | 0 | 2 | 37* | -1 | 139* | 112*
CCCNC(=O)N[C@H]1CC[C@@H](CC(=O)N2CCN(C)CC2)O[C@@H]1CO | · | · | -2 | · | · | · | ·
CCCCN(CC)CCNC(=O)c1cc2c(=O)n(CC)c3ccccc3c2s1 | 0 | 0 | 1 | 40* | 18 | 176* | 116*
CN1C(=O)c2cc(NS(C)(=O)=O)ccc2OC[C@@H]2O[C@@H](CC(=O)O)CC[C@H]21 | · | · | 1 | · | · | · | ·
CCNC(=O)C[C@@H]1C=C[C@H](NC(=O)NC2CCCCC2)[C@H](CO)O1 | · | · | -2 | · | · | · | ·
CCCNC(=O)N1C[C@@H]2[C@H](c3ccccc31)[C@H](CO)N2Cc1ccc2c(c1)OCO2 | · | · | 0 | · | · | · | ·
O=C(CN1CCOCC1)NCC[C@@H]1CC[C@@H](NC(=O)Nc2ccc(Cl)cc2)[C@@H](CO)O1 | · | · | -3 | · | · | · | ·

Screening data deposited in PubChem BioAssay by several laboratories.
